From PubChem
Only a selection was taken, and hits are over-represented in it overall.
TTR transcr act – TTR transcription activators in neuroblastoma reporter cells, primary screen, cell-based, luminescence, SH-SY5Y, TTR promoter Gaussia luciferase; 100% = recombinant luciferase protein wells; activation, % at 16.7 µM; 92,000 compounds, 1.3% hits; AID 1117267, 2014;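 active = activation above the mean of all tested compounds plus 3 SD, cut at about 9.5% in these data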;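 also: cells exposed to compounds for one day before reading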
HuH7 TTR inh – TTR promoter reporter inhibitors in hepatoma cells, counter-screen for TTR transcription activator project, cell-based, luminescence, HuH7 hepatoma; HuH7 TTR promoter-Gaussia luciferase reporter; inhibition, % at 16.7 µM; AID 1117279, 2014; 1,100 compounds, 4% hits; shares compounds with TTR transcr act;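 active = average inhibition above the solvent-only control wells' mean plus 3 SD, cut at about 15% in these data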;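 also: inhibitors lower well luminescence so higher value means more inhibition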
TTR up confirm – TTR transcription activators, retest, confirmation, cell-based, luminescence, SH-SY5Y, triplicate; shares compounds with TTR transcr act; SHSY5Y TTR promoter Gaussia luciferase; 100% = purified Lucia enzyme wells, no cells; activation, % at 16.7 µM; 1,100 tested, under 10 active; AID 1117280, 2014;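 active = mean activation above a set limit taken from the earlier primary screen, cut at about 11% in these data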
Numbers stand for hits; n = inactive.

SMILES	TTR transcr act	others
COc1ccc(S(=O)(=O)N2CCN(Cc3ccccc3OC)CC2)cc1	n
COc1ccccc1N1C(N)=NC(N)=NC1(C)C	n
Cc1cc(C)c(C(=O)CC(=O)c2cccnc2)c(C)c1	15	HuH7 TTR inh=n;TTR up confirm=n
O=C(CCC1CCCC1)N=C1SC2CS(=O)(=O)CC2N1c1ccccc1F (stereo not drawn)	13	HuH7 TTR inh=n;TTR up confirm=n
CC(OC(=O)Cn1c(C(F)(F)F)nc2ccccc21)C(=O)N1CCCc2ccccc21 (stereo not drawn)	n
COc1ccc(C(=O)COc2nc(C)cc(C)c2C#N)cc1	n
CCc1nnc(NC(=O)CSc2nnc(-c3cc4ccccc4cc3O)n2CCOC)s1	n
O=C(Nc1ccc(C(O)(C(F)(F)F)C(F)(F)F)cc1)c1ccccc1C(F)(F)F	n
COc1ccc(C(C)=O)cc1CSc1nnc2c(Cl)cc(Cl)cn12	n
COc1ccc(/C(C)=N/OCC(=O)Nc2nc3ccccc3s2)cc1OC	n
N#Cc1c(-c2cccc(Cl)c2)[nH]c(=S)[nH]c1=O	n
CCc1ccc(-n2nc3ccc(NC(=O)c4ccc5c(c4)OCO5)cc3n2)cc1	14	HuH7 TTR inh=n;TTR up confirm=n
c1ccc(CCNc2ccc3nncn3n2)cc1	n
N#C/C(=C(/O)CSc1ncn[nH]1)c1nc2ccccc2[nH]1	n
c1ccc(COC2CCCN(Cc3nc(Cc4ccccc4)no3)C2)cc1 (stereo not drawn)	n
COc1ccccc1-c1nc(SCC(=O)NCc2ccco2)c2c(=O)n(C)c(=O)n(C)c2n1	n
COc1ccccc1CNC(=O)C[C@@H]1C[C@H]2c3cc(NC(=O)c4ccc5c(c4)OCO5)ccc3O[C@H]2[C@@H](CO)O1	n
O=C(C[C@@H]1C/C=C\C[C@@H](Cc2ccc(F)cc2)C(=O)OC[C@H]2CCCN2C1=O)N[C@H](CO)Cc1ccccc1	n
COC(=O)c1ccc(NC(=O)CCN2CCN(CCC(=O)Nc3ccc(C(=O)OC)cc3)CC2)cc1	n
O=C(c1ccco1)N1CCN(C2CC(=O)N(c3ccc(F)c(Cl)c3)C2=O)CC1 (stereo not drawn)	10	HuH7 TTR inh=n;TTR up confirm=n
CCN1CCN(Cc2ccc(NC(=O)c3ccc(C)c(NC(=O)c4cccc5[nH]ccc45)c3)cc2C(F)(F)F)CC1	n
CCOc1ccc(-n2c(SCC(=O)Nc3ccc4c(c3)OCCO4)nc3c(c2=O)SCC3)cc1	n
Cn1c(SCc2nc3ccccc3s2)nnc1-c1cccs1	n
COC(=O)c1cc(-c2cccc3ccccc23)c(=O)n2c1CCC2	n
COc1ccc(-c2nnc(SCc3nc4ccccc4s3)n2C(C)C)cc1	n
SMILES	TTR transcr act	others
COc1ccc(/C=N/Nc2ccccc2)cc1Cn1nc(C)c([N+](=O)[O-])c1C	13	HuH7 TTR inh=n;TTR up confirm=n
COc1ccc(C2c3c(ccc4ccccc34)Oc3ncn4nc(CO/N=C/c5ccccc5)nc4c32)cc1 (stereo not drawn)	12
COC(=O)[C@]1(C)N[C@H](CN(C)C(=O)NC(C)C)[C@@H]2C(=O)N(Cc3ccccc3)C(=O)[C@@H]21	n
O=C(OCCN1CCN(C2=NS(=O)(=O)c3ccccc32)CC1)c1ccccc1F	n
CC(OC(=O)CN1C(=O)c2ccccc2C1=O)C(=O)NC1CCCCC1 (stereo not drawn)	14	HuH7 TTR inh=n;TTR up confirm=n
Cc1ccc(-n2nc3ccc(NC(=O)c4ccc5c(c4)OCO5)cc3n2)cc1	n
COC(=O)[C@@]12CCCCN1[C@H](c1ccc(-c3ccc(C(C)=O)cc3)cc1)[C@H]1C(=O)N(C)C(=O)[C@H]12	n
COc1ccc(C(=O)NCc2cccnc2)cc1OC	n
Cn1c(=O)c2cccnc2c(=O)n1C	n
O=C(NCCc1c[nH]c2ccccc12)C(=O)NCC1OCCN1S(=O)(=O)c1ccccc1 (stereo not drawn)	n
S=c1[nH]nc(COc2ccccc2)n1/N=C/c1cccc(Br)c1	n
COc1ccccc1NS(=O)(=O)c1cc(NC(C)=O)ccc1N1CCCCC1	n
COc1ccc(CC(=O)N2CCN=C2SC)cc1OC	n
O=C(COC(=O)c1ccc(Br)c(S(=O)(=O)N2CCOCC2)c1)NC1CC1	n
COC(=O)c1ccc(NC(=O)CCN2CCCCC2)cc1	10	HuH7 TTR inh=n;TTR up confirm=n
COc1ccc(N2C(=O)C3C4C=CC(C4)C3C2=O)nn1 (stereo not drawn)	n
CC/C(=N/NC(=O)CCC(=O)Nc1ccccc1OC)c1ccccc1	n
CC(C)(C)c1csc(CS(=O)(=O)c2ccccn2)n1	n
COc1ccc(NC(=O)Nc2cccc([N+](=O)[O-])c2)cc1Cl	n
C[C@H](CO)N1C[C@H](C)[C@H](CN(C)Cc2ccc(Oc3ccccc3)cc2)Oc2cc(Br)ccc2S1(=O)=O	13	HuH7 TTR inh=n;TTR up confirm=n
COC(=O)c1sccc1NC(=O)c1cccc(OC)c1	n
